Laboratory results published in PubChem BioAssay (Tox21).
Values joined by “and” are separate entries in the source; they are usually repeats but may differ in a detail not shown here. Identical values can stand only once. Records with an inconclusive call do not appear. Some structures have more than one record in an assay (separate samples or runs), and their calls can disagree. Active and inactive are the calls of the source. Unless noted, the call rests on the fitted dose curve; in most records, active means well fitted curve in the direction sought with a large enough effect in the repeat runs; inconclusive means weak or mixed curves; inactive means no such curve, though single readings can be large; an effect the other way counts as inactive or inconclusive.

What was measured:
[1] = A CellTox Green Cytotoxicity Assay to monitor cytotoxicity in HepG2 cells - 8 hour (AID 1224890); further: nearly all actives have a fitted effect of over 45% in size; further: potency means the concentration at half of the fitted maximal effect
In short: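 Read-out is fluorescence of a cyanine dye excluded from live cells that stains DNA of dead HepG2 cells, with signal proportional to cytotoxicity. Plates were read at 0, 8, 16, 24, 32 and 40 h after compound addition.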

[2] = target: Estrogen receptor (Homo sapiens) (UniProt P03372); experiment: qHTS assay to identify small molecule antagonists of the estrogen receptor alpha (ER-alpha) signaling pathway using the BG1 cell line in the presence of 0.1 nM 17-beta-estradiol (AID 1259244); further: nearly all actives have a fitted effect of over 50% in size
Sequence of Estrogen receptor (Homo sapiens) (P03372 whole entry, looked up): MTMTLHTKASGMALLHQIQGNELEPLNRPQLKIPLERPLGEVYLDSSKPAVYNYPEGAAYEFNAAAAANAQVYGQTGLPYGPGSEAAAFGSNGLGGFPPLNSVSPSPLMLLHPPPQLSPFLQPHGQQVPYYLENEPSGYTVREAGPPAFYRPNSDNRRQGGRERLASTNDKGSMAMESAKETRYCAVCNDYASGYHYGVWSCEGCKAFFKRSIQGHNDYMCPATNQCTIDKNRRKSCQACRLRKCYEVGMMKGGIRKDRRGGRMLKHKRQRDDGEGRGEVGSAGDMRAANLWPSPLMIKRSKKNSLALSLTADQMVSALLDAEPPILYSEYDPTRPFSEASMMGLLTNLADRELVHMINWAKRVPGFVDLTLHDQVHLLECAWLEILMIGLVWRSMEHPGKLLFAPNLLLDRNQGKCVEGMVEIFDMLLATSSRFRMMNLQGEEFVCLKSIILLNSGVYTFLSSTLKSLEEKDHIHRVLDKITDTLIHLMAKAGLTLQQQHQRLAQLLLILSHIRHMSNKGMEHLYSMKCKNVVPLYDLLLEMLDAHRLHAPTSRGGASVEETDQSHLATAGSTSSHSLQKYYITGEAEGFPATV
In short: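 Cells: VM7Luc4E2, endogenous ER-alpha, 4x ERE-luc stable. Pre-culture 5 d, phenol red-free, charcoal-stripped FBS. Plated 24 h, compound + E2 0.1 nM final, 22 h 37C/5% CO2. Readout ONE-Glo luminescence.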

[3] = qHTS assay to identify small molecule phospholipidosis (PLD) inducers (AID 1259344; active means well fitted curve in the direction sought with a large enough effect; an effect the other way counts as inactive or inconclusive; further: potency means the concentration at half of the fitted maximal effect)
In short: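 HepG2 cells on collagen I, attached 4 h at 37 C, were co-treated with compound and LipidTOX Red dye for 24 h at 37 C, then fixed with paraformaldehyde plus Hoechst 33342 and imaged by high-content microscopy for phospholipid accumulation.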

[4] = qHTS assay to identify small molecule HDAC inhibitors (AID 1259364); further: top concentration of the series differs between compounds; nearly all actives have a fitted effect of over 45% in size
In short: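 Luminescence from a cell-permeant luminogenic class I/II HDAC substrate reports endogenous deacetylase activity in intact HCT-116 cells treated with compounds for 2 h.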

[5] = qHTS assay to identify small molecule HDAC inhibitors - cell viability counter screen (AID 1259365); further: series mostly up to about 92 µM; nearly all actives have a fitted effect of over 50% in size
In short: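 Viability readout: CellTiter-Glo luminescence. Wild-type HCT-116 cells, 2hr compound treatment following overnight attachment at 37 C.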

[6] = qHTS assay to identify small molecule agonists of the sonic hedgehog signaling (Shh) pathway - cell viability counter screen (AID 1259366); further: nearly all actives have a fitted effect of over 50% in size; further: potency means the concentration at half of the fitted maximal effect
In short: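 Viability measured fluorometrically (CellTiter-Fluor, 1hr, 37C) in 3T3 Gli1-Luc reporter cells after 23hr compound exposure within a 24hr incubation at 37C/5% CO2.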

[7] = qHTS assay to identify small molecule antagonists of the sonic hedgehog signaling (Shh) pathway - cell viability counter screen (AID 1259367); further: nearly all actives have a fitted effect of over 55% in size
In short: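 NIH/3T3-derived Gli1-Luc reporter cells (2,000 per well) rested 4 hr at 37 C, then received DMSO compounds plus conditioned medium. After 23 hr of treatment, CellTiter-Fluor was added for 1 hr at 37C and fluorescence read.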

[8] = qHTS assay to identify small molecule antagonists of the estrogen receptor alpha (ER-alpha) signaling pathway using the BG1 cell line in the presence of 0.1 nM 17-beta-estradiol - cell viability counter screen (AID 1259241); further: nearly all actives have a fitted effect of over 40% in size
In short: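 The cell line endogenously expresses full-length ER-alpha and carries four EREs driving luciferase. Cells are cultured 5 days hormone-free, treated 22 hr with compounds and 0.1 nM estradiol, then viability is read by fluorescence.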

[9] = qHTS assay to identify small molecule antagonists of the androgen receptor (AR) signaling pathway using the MDA cell line in the presence of 0.5 nM R1881 - cell viability counter screen (AID 1259242); further: nearly all actives have a fitted effect of over 45% in size
In short: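 Counter screen for cytotoxicity run in the same wells as the AR antagonist reporter screen: MDA-kb2 cells were treated 16 hr with test compounds and 0.5 nM R1881, then live-cell protease activity was measured by fluorescence.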

[10] = target: Androgen receptor (Homo sapiens) (UniProt P10275); experiment: qHTS assay to identify small molecule antagonists of the androgen receptor (AR) signaling pathway using the MDA cell line in the presence of 0.5 nM R1881 (AID 1259243); further: nearly all actives have a fitted effect of over 50% in size
Sequence of Androgen receptor (Homo sapiens) (P10275 whole entry, looked up): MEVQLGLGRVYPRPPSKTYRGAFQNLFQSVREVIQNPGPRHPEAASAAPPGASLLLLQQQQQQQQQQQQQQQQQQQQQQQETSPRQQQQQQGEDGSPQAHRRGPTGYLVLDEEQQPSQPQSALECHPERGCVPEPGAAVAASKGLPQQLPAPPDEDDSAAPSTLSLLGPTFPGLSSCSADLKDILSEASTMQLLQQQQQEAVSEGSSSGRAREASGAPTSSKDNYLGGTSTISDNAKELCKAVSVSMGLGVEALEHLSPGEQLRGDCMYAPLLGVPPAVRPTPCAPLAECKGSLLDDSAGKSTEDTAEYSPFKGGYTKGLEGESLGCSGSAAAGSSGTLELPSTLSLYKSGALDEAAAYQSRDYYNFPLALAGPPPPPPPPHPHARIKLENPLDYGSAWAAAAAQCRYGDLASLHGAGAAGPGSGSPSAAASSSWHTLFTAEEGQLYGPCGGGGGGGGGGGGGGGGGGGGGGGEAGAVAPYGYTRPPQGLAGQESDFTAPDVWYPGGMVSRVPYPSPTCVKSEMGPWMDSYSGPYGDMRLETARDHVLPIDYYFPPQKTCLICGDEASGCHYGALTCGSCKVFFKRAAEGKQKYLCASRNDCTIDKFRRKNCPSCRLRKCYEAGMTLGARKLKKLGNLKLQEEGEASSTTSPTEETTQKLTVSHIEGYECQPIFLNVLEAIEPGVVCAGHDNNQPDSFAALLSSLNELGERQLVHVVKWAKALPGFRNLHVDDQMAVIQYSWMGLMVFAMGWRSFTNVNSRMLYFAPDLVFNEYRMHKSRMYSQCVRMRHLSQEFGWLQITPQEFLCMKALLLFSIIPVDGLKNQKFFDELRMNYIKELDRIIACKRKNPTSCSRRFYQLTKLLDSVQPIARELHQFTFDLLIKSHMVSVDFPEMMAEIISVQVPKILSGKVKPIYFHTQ
In short: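 Luciferase luminescence is the read-out: compounds are tested for suppressing 0.5 nM R1881-driven MMTV reporter activity in MDA-kb2 cells after 16 hr at 37C.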
On the % scale 0 is the no-effect control and ±100 the full control effect.

O=c1cc(CO)occ1O
inactive: Potency [1] | outcome [2] | Potency [3] | Potency [4] | outcome [5] | Potency [6] | Potency [7]

O=C(c1ccccc1)C1CCCCC1
inactive: outcome [8] | Potency [9] | Potency [10] | outcome [2] | Potency [4] | outcome [5] | Potency [6] | Potency [7]

Cc1cc2c(cc1S(N)(=O)=O)S(=O)(=O)CCC2
inactive: Potency [1] | Potency [9] | outcome [2] | Potency [3] | Potency [4] | outcome [5] | Potency [6] | Potency [7]

C=C(C)C(=O)OCCCCCCCC(C)C
inactive: outcome [8] | Potency [9] | Potency [10] | outcome [2] | Potency [4] | outcome [5]

CC(C)(O)C(=O)c1ccccc1
inactive: outcome [8] | Potency [9] | Potency [10] | outcome [2] | Potency [4] | outcome [5] | Potency [6] | Potency [7]

CCCCNC(=O)NCCCC
inactive: outcome [8] | Potency [9] | Potency [10] | outcome [2] | Potency [4] | outcome [5] | Potency [6] | Potency [7]

C=C(C)CS(=O)(=O)O
inactive: outcome [8] | Potency [9] | Potency [10] | outcome [2] | Potency [4] | outcome [5] | Potency [6] | Potency [7]

COc1cc(C(=O)N2CCCCCCC2)cc(OC)c1OC
inactive: outcome [8] | Potency [9] | outcome [2] | Potency [3] | Potency [4] | outcome [5] | Potency [6] | Potency [7]

Oc1ccc(C2CNCCc3c2cc(O)c(O)c3Cl)cc1 (centres undefined)
inactive: Potency [1] | Potency [9] | Potency [3] | Potency [4] | outcome [5] | Potency [7]

c1ccc(CC2=NCCN2)cc1
inactive: Potency [1] | Potency [9] | outcome [2] | Potency [3] | Potency [4] | outcome [5] | Potency [6] | Potency [7]

CS(=O)(=O)O
inactive: outcome [8] | Potency [9] | Potency [10] | outcome [2] | Potency [4] | outcome [5] | Potency [6] | Potency [7]

COC(=O)CCSCCC(=O)OC
inactive: Potency [1] | Potency [9] | Potency [4] | outcome [5] | Potency [6] | Potency [7]

CC(C)NCC(O)c1ccc(NS(C)(=O)=O)cc1 (centres undefined)
inactive: Potency [1] | Potency [9] | Potency [3] | Potency [4] | outcome [5] | Potency [6] | Potency [7]

COC(=O)c1ccc(C)cc1C1=NC(C)(C(C)C)C(=O)N1 (centres undefined)
inactive: Potency [1] | Potency [9] | Potency [4] | outcome [5] | Potency [6] | Potency [7]

COC(=O)NN
inactive: Potency [1] | Potency [9] | outcome [2] | Potency [4] | outcome [5] | Potency [6] | Potency [7]

NC(CSCC(=O)O)C(=O)O (centres undefined)
inactive: Potency [1] | Potency [9] | outcome [2] | Potency [3] | Potency [4] | outcome [5] | Potency [6] | Potency [7]

N#Cc1ccc(C2CCCc3cncn32)cc1 (centres undefined)
inactive: Potency [1] | Potency [9] | outcome [2] | Potency [4] | outcome [5] | Potency [6] | Potency [7]

CC(C)CCCC(C)N (centres undefined)
inactive: Potency [1] | outcome [2] | Potency [3] | Potency [4] | outcome [5] | Potency [6] | Potency [7]

Nc1ccccc1S(=O)(=O)O
inactive: Potency [1] | Potency [4] | outcome [5] | Potency [6] | Potency [7]

COc1ccc(CCN(C)CCCC(C#N)(c2cc(OC)c(OC)c(OC)c2)C(C)C)cc1OC (centres undefined)
inactive: Potency [1] | Potency [9] | Potency [4] | outcome [5]
active: Potency [3] 5.62 µM | Potency [6] 15 µM

CO/N=C(/C(=O)N[C@@H]1C(=O)N2C(C(=O)OCOC(=O)C(C)(C)C)=C(C)CS[C@H]12)c1csc(N)n1
inactive: Potency [1] | Potency [9] | Potency [3] | Potency [4] | outcome [5] | Potency [6] | Potency [7]

CCCCCCCCCCCCCC=O
inactive: cytotoxicity increase [1] 5.89% [at 6.97 µM] | viability change, negative = cytotoxic [9] -0.255% [at 8.39 µM] | activity change, negative = inhibition [2] 5.09% [at 8.39 µM] | activity change, negative = inhibition [4] -0.0684% [at 8.39 µM] | activity change, negative = cytotoxicity [5] 1.26% [at 8.39 µM] | viability change, negative = cytotoxic [6] 5.21% [at 8.39 µM] | viability change, negative = cytotoxic [7] 0.0972% [at 8.39 µM]

N=C(N)c1ccc(OCCCOc2ccc(C(=N)N)cc2)cc1
inactive: Potency [1] | Potency [9] | outcome [2] | PLD induction [3] -2.77% [at 0.306 µM] | Potency [4] | outcome [5] | Potency [6] | Potency [7]

COC(=O)c1c(Cl)c(Cl)c(C(=O)OC)c(Cl)c1Cl
inactive and 110 nM (active): Potency [1]
inactive: Potency [9] | outcome [2] | Potency [3] | Potency [4] | outcome [5] | Potency [6] | Potency [7]

CCN1CCC[C@H]1CNC(=O)c1cc(S(N)(=O)=O)ccc1OC
inactive: Potency [9] | Potency [10] | Potency [3] | Potency [4] | outcome [5] | Potency [6] | Potency [7]

CN1CCCC1
inactive: outcome [8] | Potency [9] | outcome [2] | Potency [4] | outcome [5] | Potency [6] | Potency [7]

COc1ccc2c(c1)CCCC2=O
inactive: outcome [8] | Potency [9] | outcome [2] | Potency [4] | outcome [5] | Potency [6] | Potency [7]

CC/C=C\CC/C=C/CO
inactive: outcome [8] | Potency [9] | Potency [4] | outcome [5] | Potency [6] | Potency [7]
